A selection: hits, their analogues and other compounds. The true share with any hit is near 22%.
LmPK inh – qHTS Assay for Inhibitors of Leishmania Mexicana Pyruvate Kinase (LmPK); purified LmPK, Kinase-Glo ATP luminescence, 1 h; actives 0.37% (n = 290,000); AID 1721, 2009; Q27686; Potency, µM (titrated, usually from 57.5 µM), inactives show at the highest dose activity change, negative = inhibition, hits mostly inhibitors; note: potency is the fitted concentration of half-maximal effect; % is set by controls: 0 for no effect and ±100 for the full control effect
Target sequence (Q27686 whole entry, looked up): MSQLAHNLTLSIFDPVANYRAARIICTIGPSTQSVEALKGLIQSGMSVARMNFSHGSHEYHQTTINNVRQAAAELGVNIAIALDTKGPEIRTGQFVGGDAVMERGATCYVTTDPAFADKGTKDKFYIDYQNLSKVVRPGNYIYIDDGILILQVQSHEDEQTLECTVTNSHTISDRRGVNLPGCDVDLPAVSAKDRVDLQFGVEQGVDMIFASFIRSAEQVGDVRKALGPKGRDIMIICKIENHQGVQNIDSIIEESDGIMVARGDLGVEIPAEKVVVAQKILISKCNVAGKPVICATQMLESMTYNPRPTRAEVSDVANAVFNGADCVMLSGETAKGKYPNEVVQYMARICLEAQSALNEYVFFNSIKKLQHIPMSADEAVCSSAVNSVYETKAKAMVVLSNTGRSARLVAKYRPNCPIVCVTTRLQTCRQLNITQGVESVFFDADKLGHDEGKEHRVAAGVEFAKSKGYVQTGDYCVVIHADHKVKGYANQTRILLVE
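ATP generated from ADP (0.1 mM) and PEP (0.5 mM) by 0.1 nM LmPK over 1 h at room temperature (pH 7.2 imidazole buffer) was detected by coupled luciferase luminescence. Values were normalized to uninhibited and no-enzyme wells.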
Shiga inhibitor – A qHTS for Small Molecule Inhibitors of Shiga Toxin; Vero cells, Shiga toxin protein synthesis inhibition reporter; inhibition, % at 38.7 µM; actives 9.2% (n = 290,000); in the data active = inhibition mostly above about 28%, no sharp cut-off; inactive = mostly below about 43%; note: 0% is about no effect
Pf growth 96h – Primary qHTS for delayed death inhibitors of the malarial parasite plastid, 96 hour incubation; P. falciparum luciferase reporter growth, 96 h; Potency, µM (highest dose often 28.7 µM), for inactives: top-dose activity change, negative = inhibition, hits mostly inhibitors; actives 6.9% (n = 320,000); note: potency is the fitted concentration of half-maximal effect; % is set by controls: 0 for no effect and ±100 for the full control effect
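Plates of compound plus infected erythrocytes (2% hematocrit, 0.05% parasitemia final) incubate 96 hours, 37 C, 5% CO2. Detection reagent added; reduced luminescence from the parasites' luciferase reporter flags inhibition.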
Cycloheximide cs – Cycloheximide Counterscreen for Small Molecule Inhibitors of Shiga Toxin; cell reporter, cycloheximide protein synthesis inhibition counterscreen; max response, %; actives 12% (n = 300,000); AID 2314, 2010; in the data active = max response mostly above about 13%, no sharp cut-off; inactive = mostly below about 14%; note: read at 38.3 µM for the half of the compounds with a filed dose; 0% is about no effect
Pf growth 48h – Primary qHTS for delayed death inhibitors of the malarial parasite plastid, 48 hour incubation; actives 5.9% (n = 310,000); Potency, µM (top dose mostly 28.7 µM), for the others: top-dose activity change, negative = inhibition, actives largely listed as inhibitors; P. falciparum luciferase growth in erythrocytes, 48 h; AID 504832, 2011; note: potency is the fitted concentration of half-maximal effect; % is set by controls: 0 for no effect and ±100 for the full control effect
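A one-generation exposure of luciferase-tagged malaria parasites in RPMI 1640/Albumax erythrocyte culture, 37 C and 5% CO2. Inhibition is inferred from decreased luminescence after adding detection reagent.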
Starred values were filed as active, the others as inactive; i = inactive; ? = inconclusive; . = not tested or not shown; [ ] = another dose, or the depositor's remark. Unless noted, calls come from the whole dose curve; as a rule, active = well fitted inhibition curve with a large enough effect; inconclusive = small, poorly fitted or top-dose-only effect, or another doubt; inactive = no such curve, though single readings can be large or run the other way.

SMILES	LmPK inh	Shiga inhibitor	Pf growth 96h	Cycloheximide cs	Pf growth 48h
O=C(COC(=O)c1ccc[n+]([O-])c1)Nc1ccc(Cl)cc1[N+](=O)[O-]	.	.	-15%	.	?
Cc1ccc(N(CCC(=O)O)S(=O)(=O)c2ccccc2)cc1	-1%	-14	32%	0	-16%
Cc1ccc2nc(-c3ccc(NC(=O)C4CCCO4)cc3)[nH]c2c1 (stereo not given)	-25%	44	-74%	55*	.
Cc1cc(C)n(C2=NS(=O)(=O)c3ccccc32)n1	13µM*	-7	-16%	-3	-4%
c1ccc(-n2nnc3ccccc32)cc1	-11%	15	42%	1	34%
Cc1cc(C(=O)O)c(C)n1-c1ccccc1	-4%	-11	-8%	-5	.
COCCN(C(=O)Cc1cccs1)c1nnc(-c2cccnc2)s1	-7%	1	69%	2	16%
Cn1nnnc1Sc1ncnc2scc(-c3ccccc3Cl)c12	.	.	1.7µM*	.	12µM*
COc1cccc(NC(=O)CSc2nnnn2C2CCCCC2)c1	4%	7	16%	-1	17%
CCc1ccc(OCCOCC(O)CN(CCO)CCO)cc1 (stereo not given)	-3%	-6	39%	2	12%
CCCCC(CC)CNC(=O)c1ncn[nH]1 (stereo not given)	-4%	-9	?	-2	-7%
COCCn1nnnc1CN(Cc1cccnc1)Cc1cc2cc(OC)ccc2[nH]c1=O	-1%	31	.	-3	-13%
COCCOc1ccc(C(F)(F)F)cc1Nc1nc2ccccc2o1	-3%	100*	51%	30*	16%
CC1CN(Cc2ccccc2)c2ccccc2NC1=S (stereo not given)	0%	15	?	16	?
CCOc1ccc(CCNC(=O)COn2nnc3ccc(S(=O)(=O)N4CCOCC4)cc32)cc1OCC	.	.	9.3µM*	.	?
CCOC(=O)N1CCN(C(=O)c2cn(CC)c3cc(N4CCN(C)CC4)c(F)cc3c2=O)CC1	-6%	15	-14%	7	11%
COc1ccc(N2CCN(CC(O)COC(c3ccc(F)cc3)c3ccc(F)cc3)CC2)cc1 (stereo not given)	-12%	-3	15µM*	-3	9.3µM*
CCn1c(SC)nnc1-c1sc2cc(Cl)ccc2c1Cl	6%	71*	.	14*	?
Cc1ccc(/C=C/C(=O)Nc2ccncc2)o1	-4%	52	240%	15	29%
CC(=O)c1ccc(OCCCC(=O)NCCc2ccc(C(F)(F)F)cc2)cc1	-8%	-8	-25%	1	-32%
C/C(=N\NC(=O)CC#N)C1COc2ccccc2O1 (stereo not given)	-7%	14	5%	-2	27%
Cc1ccc(-c2nc(CN3CCN(C(=O)C4CCCO4)CC3)cs2)cc1 (stereo not given)	1%	2	7%	14*	-18%
Cc1cc(Nc2cccc(C(=O)O)c2)n2ncnc2n1	-9%	19*	-10%	14*	23%
Cc1ccc2cc3c(N)[nH]nc3nc2c1	0%	14	32%	21*	36%
COc1ccc(Nc2ncnc3scc(-c4ccc(OC)cc4)c23)cc1	3%	-8	9.3µM*	-1	-17%
SMILES	LmPK inh	Shiga inhibitor	Pf growth 96h	Cycloheximide cs	Pf growth 48h
COc1ccc(-c2noc(CCC(=O)Nc3ccc4c(c3)OCCO4)n2)cc1	2%	43*	0.59µM*	23*	15%
Cc1oc(-c2ccc(Cl)cc2)nc1CS(=O)CC(=O)NC1CCCCCC1 (stereo not given)	-1%	23	9.3µM*	-2	14%
CC(C)COc1ccc(C(=O)CCN2CCCCC2)cc1	-2%	-8	-23%	4	11%
CC(=O)C1=C(O)C(=O)N(c2ccc(S(=O)(=O)Nc3nccs3)cc2)C1c1ccc(F)cc1 (stereo not given)	-1%	-3	?	-4	4%
CN(CC(=O)Nc1cccc(F)c1)C(=O)Cn1cnc2c1c(=O)n(C)c(=O)n2C	.	.	31%	.	?
COc1ccc(/C(C)=N/NC(=O)c2ccc(NS(=O)(=O)c3cccs3)cc2)cc1	1%	25	0%	13	3%
O=C(O)CCCC(=O)Nc1cc([N+](=O)[O-])ccc1O	3%	-2	13µM*	-2	3%
Cc1cc(C)nc(N/N=C/c2ccc(Cl)cc2)n1	6%	32	-9%	13*	-6%
COc1cc(COCC(O)CN2CCN(CCN3C(=O)c4cccc5cccc(c45)C3=O)CC2)cc(OC)c1OC (stereo not given)	2%	-1	?	-3	?
CCOc1ccc(NC(=O)c2ccc(NS(=O)(=O)c3cccs3)cc2)cc1	-11%	21	0.83µM*	10	-3%
Cc1nc(C(C)NC(=O)c2ccc(OC3CCN(Cc4ccccn4)CC3)cc2)c(C)s1 (stereo not given)	1%	-3	12%	-1	?
Cn1c(S(=O)(=O)Cc2ccc(Cl)cc2)nc2ccccc21	-2%	23	2%	10	?
O=C(N/N=C/c1ccc(O)cc1)c1cc(-c2ccc3c(c2)OCO3)n[nH]1	1%	33	-14%	9	24%
Cc1cc(C)n2nc(C(=O)Nc3ccc4c(c3)CCC4)nc2n1	-2%	104*	-3%	34*	58%
O=C(CSCc1ccccc1)Nc1ccc2c(c1)OCO2	1%	115*	.	39*	263%
CCC(=O)Nc1ccc(-c2cc(-c3ccccc3)nc(-c3ccc(NC(=O)CC)cc3)n2)cc1	1%	9	13µM*	-1	?
COc1ccc2nc(SCC(=O)N(C)CC(=O)Nc3ccc(F)cc3)[nH]c2c1	.	.	32%	.	20%
COc1ccc(C(=O)Nc2nnc(-c3cccs3)s2)cc1	-7%	60*	-29%	43*	.
Fc1ccc(Oc2nc(-c3ccccn3)nc3ccccc23)cc1	-7%	67*	4.7µM*	51*	1.7µM*
O=C(CN(c1ccc2c(c1)OCCO2)S(=O)(=O)c1ccccc1)NCc1ccc(Cl)cc1	0%	-9	12µM*	-6	-26%
CCS(=O)(=O)c1ccc2oc(Nc3ccccc3Cl)nc2c1	-21%	80*	299%	45*	208%
Cc1cccc(-n2ccnc2SCC(=O)Nc2ccc3c(c2)OCCO3)c1	1%	-2	?	27*	2%
COc1ccc(C(=O)c2sc(Nc3ccccc3F)nc2N)cc1	5%	86*	6%	41*	.
CCOc1ccccc1N(CC(=O)Nc1ccccc1C(=O)O)S(C)(=O)=O	4%	2	?	1	-26%
COc1cc(C(=O)N/C(=C\c2cn(S(=O)(=O)N(C)C)c3ccccc23)C(=O)N2CCCC2)cc(OC)c1OC	-1%	-10	38%	-4	?
COc1cc(C(=O)Nc2nc(OC)c(-c3ccccc3)c(OC)n2)cc(OC)c1OC	5%	-20	.	0	?

From PubChem
